From publication PMC4336329 (PLoS ONE, 2015) come the findings set out here.

The whole screen tested about 310,000 compounds, of which about 14,000 (4.5%) showed an effect of 50% or more. The effect is printed as a negative number. Only a selection was taken, and strong results are over-represented in it overall.
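Note: peak tail current of the secondary pulse compared with the same well before compound.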

The target in this test is human ether-à-go-go-related gene (hERG) potassium channel (human, UniProt Q12809). Kind of test: primary screen, population patch clamp on CHO cells stably expressing hERG; higher = less effect of the substance.
Sequence of human ether-à-go-go-related gene (hERG) potassium channel (Q12809 whole entry, looked up): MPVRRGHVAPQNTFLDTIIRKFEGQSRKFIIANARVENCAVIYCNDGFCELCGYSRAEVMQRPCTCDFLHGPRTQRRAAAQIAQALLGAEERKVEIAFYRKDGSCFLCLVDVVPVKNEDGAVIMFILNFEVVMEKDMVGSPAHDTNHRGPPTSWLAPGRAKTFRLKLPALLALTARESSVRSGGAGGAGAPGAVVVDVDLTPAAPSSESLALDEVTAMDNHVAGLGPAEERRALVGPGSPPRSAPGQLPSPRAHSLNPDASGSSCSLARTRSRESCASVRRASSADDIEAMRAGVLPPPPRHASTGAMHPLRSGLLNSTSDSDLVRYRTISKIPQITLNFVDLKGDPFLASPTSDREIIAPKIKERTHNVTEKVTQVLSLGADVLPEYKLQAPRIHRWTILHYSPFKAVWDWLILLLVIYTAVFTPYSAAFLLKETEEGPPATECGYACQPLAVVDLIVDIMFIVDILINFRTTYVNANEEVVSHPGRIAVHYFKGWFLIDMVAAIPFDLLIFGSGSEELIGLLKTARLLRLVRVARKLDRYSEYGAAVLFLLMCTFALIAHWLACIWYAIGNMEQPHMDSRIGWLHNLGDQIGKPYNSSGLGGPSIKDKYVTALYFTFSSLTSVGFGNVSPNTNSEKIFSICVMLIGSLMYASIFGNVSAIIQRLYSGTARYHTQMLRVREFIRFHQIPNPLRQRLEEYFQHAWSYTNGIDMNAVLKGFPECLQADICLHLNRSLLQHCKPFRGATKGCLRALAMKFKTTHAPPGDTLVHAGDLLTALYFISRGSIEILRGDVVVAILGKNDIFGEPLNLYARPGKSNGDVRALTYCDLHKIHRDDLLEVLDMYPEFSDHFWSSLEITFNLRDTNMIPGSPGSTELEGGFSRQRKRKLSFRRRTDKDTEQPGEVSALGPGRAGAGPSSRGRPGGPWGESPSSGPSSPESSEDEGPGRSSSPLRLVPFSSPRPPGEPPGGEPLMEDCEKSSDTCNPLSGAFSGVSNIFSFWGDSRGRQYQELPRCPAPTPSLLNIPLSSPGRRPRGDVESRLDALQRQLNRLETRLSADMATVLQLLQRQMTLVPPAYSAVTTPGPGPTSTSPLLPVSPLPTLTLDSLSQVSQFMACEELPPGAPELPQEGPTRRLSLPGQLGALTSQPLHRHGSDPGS
As to `Cc1cc(OCCOCCN(C)CCO)cc(C)c1Cl`, the “hERG current change (%, negative = inhibition) at 10uM” value is -40.9%.

Take `CN1CCc2nc3sc(C#N)c(N)c3c(-c3cccs3)c2C1`: the “hERG current change (%, negative = inhibition) at 10uM” value is -56.8%.

For the molecule `CC(C)CCC(CCN1CCCC1)c1ccc2c(c1)OCO2.O=C(O)C(=O)O` (centres unmarked), the “hERG current change (%, negative = inhibition) at 10uM” value is -78.1%.

In the case of `Cc1[nH]nc(-c2ccc(OCc3cnn(-c4ccccc4)c3)c(C)c2O)c1Oc1ccccc1`, the “hERG current change (%, negative = inhibition) at 10uM” value was 12%.

Turning to `CC(C)(C)NC(=O)c1ccc(NC(=O)c2ccccc2-c2ccccc2C(=O)O)cc1`, the “hERG current change (%, negative = inhibition) at 10uM” value turned out to be 25.2%.

With `Cc1cccc(N2C(=O)C(O)=C(C(=O)c3cccs3)C2c2ccc(F)cc2)n1` (centres unmarked), the “hERG current change (%, negative = inhibition) at 10uM” value is given as 14.9%.

On to `Cc1ccc2c(c1)C(c1ccccc1)N(C(=O)c1cc3ccccc3oc1=O)CC(=O)N2` (centres unmarked), for which the “hERG current change (%, negative = inhibition) at 10uM” value is listed as -65.1%.

With `CCC(C)(C)NC(=O)C(c1ccccn1)N(C(=O)c1csnn1)c1ccccc1` (centres unmarked), the “hERG current change (%, negative = inhibition) at 10uM” value is listed as 5.39%.

Regarding `CN1CCN(S(=O)(=O)c2cccc(C(=O)Nc3cccc(S(N)(=O)=O)c3)c2)CC1`, the “hERG current change (%, negative = inhibition) at 10uM” value was 12.8%.

For the molecule `CCN(C(=O)COC(=O)c1cc(-c2ccccc2)nn1-c1ccccc1)C1CCS(=O)(=O)C1` (centres unmarked), the “hERG current change (%, negative = inhibition) at 10uM” value is -12.8%.

As to `CCN(CC)C(=O)CSc1nc2ccsc2c(=O)n1CCCC(=O)NCCc1ccc(S(N)(=O)=O)cc1`, the “hERG current change (%, negative = inhibition) at 10uM” value is on record as 24.7%.

For `CCOC(=O)c1cnn(Cc2ccccc2Cl)c1N`, the “hERG current change (%, negative = inhibition) at 10uM” value was -11%.

On to `COc1ccccc1/C=C/CN1CCCC(CCC(=O)NCc2ccccc2F)C1` (centres unmarked), for which the “hERG current change (%, negative = inhibition) at 10uM” value is recorded as -65.7%.

Take `COc1cccc(C(=O)NC2CCN(CC(=O)Nc3cccc(C)c3C)CC2)c1`: the “hERG current change (%, negative = inhibition) at 10uM” value turned out to be 32.2%.

Regarding `O=C(Cn1cnc2ccccc21)OCC(=O)N1CCCc2ccccc21`, the “hERG current change (%, negative = inhibition) at 10uM” value was found to be 8.8%.

Consider `Cc1ccc(-n2c(O)c(C=NCCN3CCNCC3)c(=O)[nH]c2=S)cc1`, for which the “hERG current change (%, negative = inhibition) at 10uM” value was 22%.

For the molecule `Cc1cc(C)c2c(CN3CCN(Cc4ccc5c(c4)OCO5)CC3)cc(=O)oc2c1`, the “hERG current change (%, negative = inhibition) at 10uM” value is given as -75.4%.

With `O=C(CN(CC(=O)N1CCOCC1)S(=O)(=O)c1ccc(Br)s1)N1CCOCC1`, the “hERG current change (%, negative = inhibition) at 10uM” value was determined as 12.8%.

Regarding `Cc1cc(C)c(C)c(S(=O)(=O)NCC(=O)N2CCCC2)c1C`, the “hERG current change (%, negative = inhibition) at 10uM” value is 7.49%.

For `COc1cccc(-c2nc(CS(=O)(=O)CC(=O)NCCc3ccc(OC)cc3OC)c(C)o2)c1`, the “hERG current change (%, negative = inhibition) at 10uM” value was -13%.

In the case of `Cc1ccc2c(CN3CCN(S(=O)(=O)c4ccccc4C(F)(F)F)CC3)cc(=O)oc2c1`, the “hERG current change (%, negative = inhibition) at 10uM” value was -57.3%.

On to `O=C(CNC(=O)/C(=C/c1ccccc1)NC(=O)c1ccc(Br)cc1)OCc1ccccc1`, for which the “hERG current change (%, negative = inhibition) at 10uM” value is listed as -64%.

As to `CCOc1ccc(NS(=O)(=O)c2ccc(C(=O)NCC3(N4CCCCC4)CCCCC3)cc2)cc1`, the “hERG current change (%, negative = inhibition) at 10uM” value is recorded as -11%.

With `OCC1(Cc2ccccc2)CCN(Cc2cnc(-c3ccc(Cl)cc3)nc2)CC1`, the “hERG current change (%, negative = inhibition) at 10uM” value is recorded as -47.1%.

As to `CC(C)c1ccc(NC(=O)CSc2nc(=O)n(CCCN3CCOCC3)c3c2CCCC3)cc1`, the “hERG current change (%, negative = inhibition) at 10uM” value is given as -39.7%.

With `O=C1C2CCCN2C(=O)N1CCCCN1CCN(CCO)CC1` (centres unmarked), the “hERG current change (%, negative = inhibition) at 10uM” value is listed as -14.9%.

For `COc1ccc(F)cc1C(=O)C1CCCN(Cc2cccn2-c2ccccn2)C1` (centres unmarked), the “hERG current change (%, negative = inhibition) at 10uM” value is -83.5%.

`N#Cc1ccccc1OCc1cccc(S(=O)(=O)N2CCOCC2)c1`: the “hERG current change (%, negative = inhibition) at 10uM” value is listed as -38.9%.

Regarding `CCCCCCC(=O)N/N=C/c1c(O)n(C2CC2)c(=S)[nH]c1=O`, the “hERG current change (%, negative = inhibition) at 10uM” value is listed as -4.67%.

Consider `CS(=O)(=O)N1N=C(c2ccc3nccnc3c2)CC1c1ccccc1` (centres unmarked), for which the “hERG current change (%, negative = inhibition) at 10uM” value was -7.62%.

Consider `Cl.O=C(O)c1ccc(CNCc2ccccc2F)cc1`, for which the “hERG current change (%, negative = inhibition) at 10uM” value is given as 5.98%.

In the case of `CC1CCCN(S(=O)(=O)c2ccc(CN3C(=O)c4cccnc4C3=O)cc2)C1` (centres unmarked), the “hERG current change (%, negative = inhibition) at 10uM” value is on record as -58%.

Turning to `COc1ccccc1N1C(=O)c2ccc(C(=O)Nc3cccc(C(C)=O)c3)cc2C1=O`, the “hERG current change (%, negative = inhibition) at 10uM” value is 1.69%.

Regarding `CC(C)NC(=O)CCS(=O)(=O)c1ccc(Br)s1`, the “hERG current change (%, negative = inhibition) at 10uM” value is recorded as 16.1%.

For `O=S(=O)(c1ccc(Oc2ccccc2)cc1)N1CCOCC1`, the “hERG current change (%, negative = inhibition) at 10uM” value is recorded as 0.463%.

Regarding `CC(=O)n1cc([C@H]2C=C(C(=O)N3CCN(Cc4ccccc4)CC3)O[C@@H](OCc3ccc(CO)cc3)C2)c2ccccc21`, the “hERG current change (%, negative = inhibition) at 10uM” value is -24%.

Consider `CC(OC(=O)C1=COCCO1)C(=O)NC1CCCCC1C` (centres unmarked), for which the “hERG current change (%, negative = inhibition) at 10uM” value is given as 12.7%.

On to `O=C(NCc1ccc2c(c1)OCO2)c1cc2ccccc2oc1=O`, for which the “hERG current change (%, negative = inhibition) at 10uM” value is 12%.

On to `COc1ccc(OCc2cc(C(=O)N3CCN(C4CCCC4)CC3)no2)c(Cl)c1`, for which the “hERG current change (%, negative = inhibition) at 10uM” value is given as -29.6%.

In the case of `O=C(CN1CCN(C(=O)c2ccco2)CC1)Nc1ccc(F)cc1F`, the “hERG current change (%, negative = inhibition) at 10uM” value was determined as -49.6%.

As to `COc1cc(C(=O)N2CCN(S(=O)(=O)c3ccc(C)cc3)CC2)ccc1OCc1c(C)noc1C`, the “hERG current change (%, negative = inhibition) at 10uM” value is reported as -21%.

With `C=CCn1c(-c2ccc(Cl)cc2)c[nH]c1=S`, the “hERG current change (%, negative = inhibition) at 10uM” value is reported as 19.4%.

For the molecule `O=C(COc1ccccc1)Nc1cccc(-c2nc3cc4ccccc4cc3[nH]2)c1`, the “hERG current change (%, negative = inhibition) at 10uM” value was -9.82%.

On to `CS(=O)(=O)N1CCN(C(=O)c2cc(-c3ccccc3)nc3ccccc23)CC1`, for which the “hERG current change (%, negative = inhibition) at 10uM” value was -30.8%.

On to `COCCn1c(SCC(=O)Nc2c(C)n(C)n(-c3ccccc3)c2=O)nc2ccccc2c1=O`, for which the “hERG current change (%, negative = inhibition) at 10uM” value is -19.6%.

With `Cc1sc2nc3ccc(NCc4ccco4)nn3c(=O)c2c1C`, the “hERG current change (%, negative = inhibition) at 10uM” value is given as -21.7%.

As for `COc1ccc(C(=O)OC2CCCCC2CN(C)C)cc1.Cl` (centres unmarked), the “hERG current change (%, negative = inhibition) at 10uM” value is recorded as 14.1%.

As to `COc1ccccc1C(=O)C1CCCN(Cc2cn[nH]c2C2CCCCC2)C1` (centres unmarked), the “hERG current change (%, negative = inhibition) at 10uM” value is -31.5%.

With `CCC(C)(C)n1nnnc1C(c1cccnc1)N1CCCc2ccccc21` (centres unmarked), the “hERG current change (%, negative = inhibition) at 10uM” value worked out at -19.6%.

As for `COc1ccc(C(=O)C2CCCN(S(=O)(=O)N(C)C)C2)c(C)c1` (centres unmarked), the “hERG current change (%, negative = inhibition) at 10uM” value is on record as 0.683%.

On to `COc1ccc2nc3c(c(-c4ccccc4)c2c1)CCC3`, for which the “hERG current change (%, negative = inhibition) at 10uM” value is listed as -5.34%.

Consider `COc1ccc(-c2nnnn2C)cc1S(=O)(=O)Nc1ccc(C)cc1C`, for which the “hERG current change (%, negative = inhibition) at 10uM” value was -7.53%.

With `COc1ccc(C2=NOC3(CC(=O)N(c4ccc(F)cc4)C3=O)C2)cc1` (centres unmarked), the “hERG current change (%, negative = inhibition) at 10uM” value amounted to 15.5%.

On to `COc1ccc(C(=O)c2nccc3cc(OC)c(OC)cc23)cc1OC`, for which the “hERG current change (%, negative = inhibition) at 10uM” value is given as 6.21%.

Consider `N#Cc1sc2nc(-c3cccs3)cc(-c3ccc(Cl)cc3)c2c1N`, for which the “hERG current change (%, negative = inhibition) at 10uM” value was -2.05%.

On to `CCC1CCCCN1CCCNC(=O)c1ccc2c(c1)NC(=O)CS2` (centres unmarked), for which the “hERG current change (%, negative = inhibition) at 10uM” value is on record as 4.27%.
